From ChEMBL document CHEMBL4513216, “Probing the Open Global Health Chemical Diversity Library for Multistage-Active Starting Points for Next-Generation Antimalarials” (ACS Infect Dis, 2020)
Hit rate of the full screen: of about 68,000 compounds, about 2,700 (4%) showed an effect of 50% or more. The sample holds strong results, similar compounds and a random draw of the others, so the mix is not that of the screen.

What follows are compounds tested on Plasmodium berghei (assay: Screen against P. berghei liver stage (PbLuc), transformed with Luciferase, at 2uM). Conditions: tested at 2 uM.
Format: functional, HepG2

SMILES | INHIBITION
Cc1nnc(N2CCCC3(CN(Cc4cnn(C)c4)CCO3)C2)o1 (centres undefined) | 16.39%
COCCN(Cc1ccoc1)C(=O)CSc1ccc(F)cc1 | 12.7%
CC[C@@H]1N(Cc2ccsc2)CCC[C@]12CCC(=O)N2C | 62.46%
O=C([C@@H]1CCO[C@@H]2CCN(CC3CC3)C[C@H]21)N1CCCC1 | -16.33%
O=C(NCCn1ccnc1)N1CCN(Cc2ccco2)CC1 | 54.28%
Cc1cc(CN2CCC3(CC2)CC(C(=O)O)N(C(=O)C2CC2)C3)oc1C (centres undefined) | 9.11%
O=C(NC1CC1)[C@@H]1CCO[C@@H]2CCN(CC3CCC3)C[C@H]21 | 9.98%
CC(=O)c1c(F)cccc1NCC(O)c1ccc(F)c(F)c1 (centres undefined) | 4.26%
N#Cc1ccc(N2CCCN(CCCn3cncn3)CC2)cc1 | -27.36%
O=C1O[C@@H]2CN(c3ccccn3)C[C@@H]2N1CCCc1ccc(F)cc1 | 12.55%
CCn1[nH]c(C)c2c(C(F)(F)C(F)(F)F)cc(=O)nc1-2 | 1.01%
CC(NCc1ccc(-c2ccc(F)cc2)o1)c1nnc2n1CCC2 (centres undefined) | -40.26%
Cc1cc(C)c(CNC(=O)NCc2nnc3n2CCCC3)c(=O)[nH]1 | -47.98%
CC(=O)N(C)c1nc(CN2CCN(c3nccs3)CC2)cs1 | -20.95%
CC(=O)N1CCS(=O)(=O)[C@@H]2CCN(CC(C)C)CC[C@@H]21 | 60%
CN1CC(C(=O)NCCc2ccc(F)c(Br)c2)CC1=O (centres undefined) | -5.13%
Cc1cc(C)c(CNC(=O)NC(C)c2ccc3c(c2)CCC3)c(=O)[nH]1 (centres undefined) | 50.05%
CCC(O)CNc1ccc(-c2nc(CC(C)C)no2)cn1 (centres undefined) | 69.71%
CSC1=Nc2c(cnn2-c2ccc(C)cc2)C2=NCCCN12 | 44.7%
Cc1nccn1CC1CCCN1S(=O)(=O)Cc1ccc(F)cc1 (centres undefined) | -88.61%
CCOCCn1c(=O)[nH]c2cc(C(=O)N(C)Cc3nc(C)cs3)ccc21 | 51.98%
COCCN(Cc1cccc(O)c1)Cc1ccccc1F | 35.48%
Cn1nccc1C(=O)Nc1cc(C(F)(F)F)c[nH]c1=O | -27.71%

SMILES | INHIBITION
Cn1cc(I)c(C(=O)NCCCn2cc(Br)cn2)n1 | -6.71%
CN(C)C(=O)CN1CCC2(CCN(S(C)(=O)=O)CC2)C1=O | 39.73%
CC(C)N1CCCn2nc(C(=O)NCCc3ccccn3)cc2C1 | -31.6%
Cc1cccc(CN2CC[C@@H]3[C@@H]2CCN3C(=O)c2ccno2)n1 | 51.94%
NC(=O)COc1ccc(C(=O)N2CCCC(n3ccnc3)C2)cc1 (centres undefined) | -10.05%
Cc1cc(C(=O)NCC2COCc3c(C)nnn3C2)no1 (centres undefined) | 14.39%
COCCC(=O)N1C[C@@H](c2ccccc2F)[C@@]2(CCCC(=O)N2)C1 | -6.19%
CCn1cc(S(=O)(=O)NCC(OC)c2cccc(Cl)c2)cn1 (centres undefined) | 31.78%
CCn1cnnc1C1CCN(C(=O)c2ccoc2C)CC1 | 70.27%
CC1(C(N)=O)CCCN(c2cnccn2)C1 (centres undefined) | -4.8%
CCc1noc(C(C)N2CCN(Cc3cnc(C)cn3)CC2)n1 (centres undefined) | -1.29%
CCc1nnc(CSc2ccccn2)o1 | -9.88%
CCCOc1ncccc1CNc1nnc(C)c(C)c1C#N | 42.12%
O=C1NC2(CCN(C(=O)N3CCOCC3)CC2)CC1c1cccnc1 (centres undefined) | 78.29%
Cc1cc(C)n(C2CCCN(C(=O)CCCNc3ncccn3)C2)n1 (centres undefined) | 26.71%
Cc1cc(C(F)(F)F)nn1CCCNC(=O)C1CCC1 | 31.12%
Cc1ccc(CN2CC[C@H]3[C@H]2CCN3S(C)(=O)=O)s1 | -25.95%
C[S+]([O-])c1nncn1CC(=O)c1ccc2c(c1)CCC2 (centres undefined) | 61.82%
CC(C)c1cccc(CSc2nnc(CN3CCCC3=O)o2)n1 | -12.97%
Cc1noc(CNc2ccccc2N2CCCCC2)n1 | -11.41%
CCN1CCCC(NC(=O)c2ccc(C)[nH]c2=O)C1 (centres undefined) | -53.67%
Cn1cc(Br)c(=O)c(NS(=O)(=O)c2ccc(F)cc2)c1 | 55.04%
Cc1cc(CN2CCN(C(=O)NCc3c(C)noc3C)CC2)on1 | 70.27%

SMILES | INHIBITION
CCCc1cnc(C)nc1N1CCC(Cc2cccc(C(N)=O)c2)C1 (centres undefined) | -9.75%
Cc1cc(C(=O)NCc2cnn(C)c2C)nc(N2CCCCCC2)n1 | -5.59%
CC(C)n1ccnc1CN1CCCN(C(=O)c2cscn2)CC1 | -28.58%
O=C(CCn1cccn1)N1CCC(C2CCN(c3ncccn3)CC2)C1 (centres undefined) | 52.08%
CCNc1c(NC(=O)NCCOC)c(=O)oc2ccccc12 | -25.41%
CC(C)c1ccc(OCC(=O)NS(=O)(=O)c2cccnc2)cc1 | -1.85%
CC[C@@H]1N(CC2CCC2)CCC[C@]12CCC(=O)N2Cc1ccncc1 | 12.28%
Cc1cc(C(=O)NCC(O)c2ccc(Cl)s2)c(C)o1 (centres undefined) | 57.75%
Cn1cc(C(=O)N2CC[C@@H]3[C@@H]2CCN3Cc2cccnc2)cn1 | -31.39%
CCC(C)NC(=O)c1cc(S(N)(=O)=O)c(Br)s1 (centres undefined) | -70.18%
COCCNC(=O)CSCc1nc(O)c2cc(C(C)C)sc2n1 | -43.28%
Cc1nc(CN2CCCC(c3nccs3)C2)cs1 (centres undefined) | -33.32%
Cc1ccnn1CCC(=O)N1CCN(C2CCc3ccccc3C2)CC1 (centres undefined) | 14.13%
CC(C)c1nnc2n1CCN(Cc1ccc3c(c1)OCO3)CC2 | -21.23%
CCc1cnc(CN2C(=O)CC3(CCSC3)C2=O)o1 (centres undefined) | 15.39%
CC(C)CN(C)Cc1nc2c(cnn2C)c(=O)[nH]1 | -29.44%
COc1cccc(OC)c1C(C(=O)O)N(C)Cc1c(C)n[nH]c1C (centres undefined) | 17.2%
O=C(Nc1cc(F)ccc1OCC1CCCO1)N1CCSCC1 (centres undefined) | 9.23%
Cc1ccc(NC(=O)CNC(C)CN2CCOCC2)c(F)c1 (centres undefined) | 21.24%
Cc1ncsc1CCN(C)C(=O)CN1CCCCC1=O | 17.2%
CN(Cc1cncs1)C1CCN(C(=O)OC(C)(C)C)CC1 | 12.83%
CCn1ncc2c1CCCC2NCc1cc(C)ccc1OC (centres undefined) | -14.16%
CCN1CCC(CC(=O)NCCc2nc(C)cc(C)n2)CC1 | 3.4%
